According to the supplement of paper PMC11060735:
± gives the standard deviation of the averaged measurements. Over roughly 1,800 compounds, “GFP- (p16Ink4a-) cell count relative to negative-control wells” has its median near 0.99; the lowest 2% begin near 0.5. Many of the other results were omitted from the sample, so the lowest values are more common in it than they were.

system: mouse p16Ink4a+/- lung fibroblasts (INKBRITE, bleomycin-injured); assay: GFP- (p16Ink4a-) cell count relative to negative-control wells (fold of vehicle); higher = more p16Ink4a- cells surviving; conditions: 1 µM; 3 days

Structure (SMILES) | GFP-
CC(C(=O)O)c1ccc2c(c1)Cc1cccnc1O2 (stereo not drawn) [Pranoprofen] | 1.17
Nc1ccc(S(=O)(=O)Nc2ccccn2)cc1 [Sulfapyridine] | 0.965
C[C@H](CCC(=O)O)[C@H]1CC[C@H]2[C@@H]3C[C@H](O)[C@@H]4C[C@H](O)CC[C@]4(C)[C@H]3CC[C@]12C [Hyodeoxycholic acid (HDCA)] | 0.901
CC(C)C[C@H](NC(=O)[C@H](Cc1ccccc1)NC(=O)c1cnccn1)B(O)O [Bortezomib] | 0.294
N[C@H]1C[C@@H]1c1ccc(-c2cccc(O)c2)cc1 | 1.01 ± 0.044
Cc1ccc(-n2nc(C)c(N=Nc3cccc(-c4cccc(C(=O)O)c4)c3O)c2O)cc1C [Eltrombopag] | 0.82
C#Cc1cccc(Nc2ncnc3cc(OC)c(OCCCCCCC(=O)NO)cc23)c1 | 1.01 ± 0.091
Nc1nc(N)c(N=O)c(OCC2CCCCC2)n1 | 1.07
C=CC(=O)Nc1cccc(Oc2nc(Nc3ccc(N4CCN(C)CC4)cc3)ncc2Cl)c1 | 0.844
CCCC(=O)Nc1cccc(NC(=O)c2ccccc2Br)c1 | 1.03
Cc1onc(-c2c(Cl)cccc2Cl)c1C(=O)N[C@@H]1C(=O)N2[C@@H]1SC(C)(C)[C@@H]2C(=O)O [Dicloxacillin] | 0.966
C#Cc1cccc(Nc2ncnc3cc4c(cc23)OCCOCCOCCO4)c1 [Icotinib] | 0.916
Cc1ccccc1N1C(=O)c2cc(S(N)(=O)=O)c(Cl)cc2NC1C (stereo not given) [Metolazone] | 0.905
Cn1cnc(N)c2ncnc1-2 [3-Methyladenine] | 0.988
Cc1nc(NC(=O)N2CCC[C@H]2C(N)=O)sc1-c1csc(C(C)(C)C)n1 | 1.03
CC(C)(C)c1nc(-c2cccc(NS(=O)(=O)c3c(F)cccc3F)c2F)c(-c2ccnc(N)n2)s1 [Dabrafenib] | 0.448
CC1(C)CCC(c2ccc(Cl)cc2)=C(CN2CCN(c3ccc(C(=O)NS(=O)(=O)c4ccc(N[C@H](CCN5CCOCC5)CSc5ccccc5)c(S(=O)(=O)C(F)(F)F)c4)cc3)CC2)C1 [Navitoclax] | 0.944
Clc1ccc(C(Cn2ccnc2)OCc2ccsc2Cl)c(Cl)c1 (stereo not drawn) [Tioconazole] | 0.993
CC[C@H]1OC(=O)[C@H](C)[C@@H](O[C@H]2C[C@@](C)(OC)[C@@H](O)[C@H](C)O2)[C@H](C)[C@@H](O[C@@H]2O[C@H](C)C[C@H](N(C)C)[C@H]2O)[C@](C)(O)C[C@@H](C)/C(=N/OCOCCOC)[C@H](C)[C@@H](O)[C@]1(C)O [Roxithromycin] | 0.988
COC(=O)[C@H](Cc1ccccc1)NC(=O)[C@@H](N)CC(=O)O [Aspartame] | 0.966
